# For some of these results: Measured potencies and affinities stand elsewhere. Calls of active or inactive are those of the source.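 How the source made its calls, unless noted: active means compound raising the membrane signal above positive-control mean plus 3 SD in both repeats, and a primary screen hit; inactive means the rest.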
# Key:
# [1] = test system: TRPC4 beta (transient receptor potential cation channel C4), mouse; experiment: TRPC4 cation channel opening, retest – cell-based, Fluo4 calcium, HEK293 TRPC4beta/mu-opioid, duplicates, 10 µM, confirmation (AID 2426;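 active means fluorescence ratio normalized to control raised more than 50% in primary screen plus both repeat runs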;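 on activation: percent rise of integrated ratio over buffer wells lacking compound which define 0%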); details: Fluo4 calcium fluorescence, at 10 µM; active compounds read high
# [2] = test system: transient receptor potential cation channel C4 beta (TRPC4), mouse; experiment: TRPC4 cation channel opening, second retest – cell-based, second round, Fluo4, HEK293 TRPC4beta/mu-opioid, 1 µM, confirmation (AID 2461;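 active means primary screen active and over 50% activation in each of two duplicate runs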); details: Fluo4 calcium fluorescence, at 1 µM; active compounds read high
# [3] = test system: TRPC4 (transient receptor potential cation channel C4 beta), mouse; experiment: potentiation of DAMGO EC20 TRPC4 response – cell-based, second round, Fluo-4, HEK293 TRPC4beta/mu-opioid, 1 µM, confirmation (AID 2554;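 active means primary screen hit whose fluorescence ratio, in both repeats, exceeds the weak agonist control mean by 3 SD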); details: DAMGO EC20, Fluo-4 calcium flux, at 1 µM; active compounds read high
# [4] = test system: TRPC4 beta (transient receptor potential cation channel C4), mouse; experiment: potentiation of DAMGO EC20 TRPC4 response – cell-based, Fluo-4, HEK293 TRPC4beta/mu-opioid, confirmation (AID 2555;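 active means primary screen hit whose calcium fluorescence ratio, in both repeats, exceeds the weak agonist control mean by 3 SD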); details: DAMGO EC20, Fluo-4 calcium flux, at 10 µM; active compounds read high
# [5] = molecular target: Short transient receptor potential channel 4 (Mus musculus) (UniProt Q9QUQ5); experiment: blockers of DAMGO-evoked TRPC4 calcium flux – cell-based, Fluo4, HEK293 TRPC4beta/mu-opioid, confirmation (AID 2636;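 active means calcium signal cut by more than 3 SD below the full-agonist control yet still positive, in both repeats and the earlier primary screen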); details: at 10 µM; active compounds read high
# Sequence of Short transient receptor potential channel 4 (Mus musculus) (Q9QUQ5 whole entry, looked up): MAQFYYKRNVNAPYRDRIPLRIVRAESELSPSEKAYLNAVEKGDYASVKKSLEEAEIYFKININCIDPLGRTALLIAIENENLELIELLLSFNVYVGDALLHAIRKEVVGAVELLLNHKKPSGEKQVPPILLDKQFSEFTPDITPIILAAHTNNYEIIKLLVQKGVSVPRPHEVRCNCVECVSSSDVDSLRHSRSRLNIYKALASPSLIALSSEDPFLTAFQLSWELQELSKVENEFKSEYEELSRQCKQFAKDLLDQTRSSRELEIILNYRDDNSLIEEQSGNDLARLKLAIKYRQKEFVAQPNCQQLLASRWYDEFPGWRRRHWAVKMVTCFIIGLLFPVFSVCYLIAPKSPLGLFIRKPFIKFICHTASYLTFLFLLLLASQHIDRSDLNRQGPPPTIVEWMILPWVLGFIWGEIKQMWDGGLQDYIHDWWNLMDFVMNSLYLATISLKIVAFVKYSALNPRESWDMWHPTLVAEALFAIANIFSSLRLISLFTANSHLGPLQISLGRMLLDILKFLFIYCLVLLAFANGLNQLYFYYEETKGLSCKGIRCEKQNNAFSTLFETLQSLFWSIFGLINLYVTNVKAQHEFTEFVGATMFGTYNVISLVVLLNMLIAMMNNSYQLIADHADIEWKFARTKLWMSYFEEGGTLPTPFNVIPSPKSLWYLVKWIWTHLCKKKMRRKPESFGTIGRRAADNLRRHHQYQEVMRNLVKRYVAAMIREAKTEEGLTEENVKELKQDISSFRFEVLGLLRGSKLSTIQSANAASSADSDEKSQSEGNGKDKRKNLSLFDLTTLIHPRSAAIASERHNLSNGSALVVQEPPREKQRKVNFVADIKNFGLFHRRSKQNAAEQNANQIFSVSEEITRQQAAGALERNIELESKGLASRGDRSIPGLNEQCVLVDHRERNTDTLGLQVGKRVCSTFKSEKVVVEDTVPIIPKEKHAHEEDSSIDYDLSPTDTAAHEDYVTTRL
# [6] = molecular target: Short transient receptor potential channel 4 (Mus musculus) (UniProt Q9QUQ5); experiment: blockers of DAMGO-evoked TRPC4 calcium flux – cell-based, second round, Fluo4, HEK293 TRPC4beta/mu-opioid, 1 µM, confirmation (AID 2637;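 active means calcium signal ratio cut to more than 3 SD under the fully stimulated control mean yet still positive, in both repeats and the primary screen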); details: at 1 µM; active compounds read high
# [7] = molecular target: Short transient receptor potential channel 4 (Mus musculus) (UniProt Q9QUQ5); experiment: calcium entry via TRPC4 opening agents – cell-based, HEK293 TRPC4/mu-opioid, Fluo-4 calcium, dose response (AID 434937;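 active means primary screen activator hit with a dose response curve and TRPC4 channel activation at any tested dose; inactive means no activation, no dose response, or not a primary hit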)
# [8] = molecular target: Short transient receptor potential channel 4 (Mus musculus) (UniProt Q9QUQ5); experiment: potentiation of DAMGO-evoked TRPC4 calcium signal – cell-based, HEK293 TRPC4/mu-opioid, Fluo-4 calcium, EC20 DAMGO, dose response (AID 434941;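 active means earlier screen potentiator hit that boosts the TRPC4 ion channel at some dose, with a dose response; inactive means no potentiation, no dose response, or not a prior hit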;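 further: calcium entry triggered by an EC20 dose of DAMGO at the co-expressed mu-opioid receptor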)
# [9] = molecular target: Short transient receptor potential channel 4 (Mus musculus) (UniProt Q9QUQ5); experiment: block of DAMGO-driven TRPC4 calcium entry – cell-based, HEK293 TRPC4/mu-opioid, Fluo-4 calcium, dose response (AID 434942;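 active means primary screen inhibitor hit that blocks the TRPC4 channel at some tested dose, yielding a dose curve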)
# [10] = molecular target: Short transient receptor potential channel 6 (Mus musculus) (UniProt Q61143); experiment: TRPC6 blockade by TRPC4 inhibitor hits – cell-based, HEK293, membrane potential dye, duplicate, selectivity assay for TRPC4 inhibitor project, confirmation (AID 434948;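 active means active in primary screen and both duplicates, each dropping signal beyond three positive-control SD with fluorescence still positive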); details: HEK293 TRPC6, membrane potential dye fluorescence, at 10 µM, stimulated with maximal-effect acetylcholine; active compounds read high
# Sequence of Short transient receptor potential channel 6 (Mus musculus) (Q61143 whole entry, looked up): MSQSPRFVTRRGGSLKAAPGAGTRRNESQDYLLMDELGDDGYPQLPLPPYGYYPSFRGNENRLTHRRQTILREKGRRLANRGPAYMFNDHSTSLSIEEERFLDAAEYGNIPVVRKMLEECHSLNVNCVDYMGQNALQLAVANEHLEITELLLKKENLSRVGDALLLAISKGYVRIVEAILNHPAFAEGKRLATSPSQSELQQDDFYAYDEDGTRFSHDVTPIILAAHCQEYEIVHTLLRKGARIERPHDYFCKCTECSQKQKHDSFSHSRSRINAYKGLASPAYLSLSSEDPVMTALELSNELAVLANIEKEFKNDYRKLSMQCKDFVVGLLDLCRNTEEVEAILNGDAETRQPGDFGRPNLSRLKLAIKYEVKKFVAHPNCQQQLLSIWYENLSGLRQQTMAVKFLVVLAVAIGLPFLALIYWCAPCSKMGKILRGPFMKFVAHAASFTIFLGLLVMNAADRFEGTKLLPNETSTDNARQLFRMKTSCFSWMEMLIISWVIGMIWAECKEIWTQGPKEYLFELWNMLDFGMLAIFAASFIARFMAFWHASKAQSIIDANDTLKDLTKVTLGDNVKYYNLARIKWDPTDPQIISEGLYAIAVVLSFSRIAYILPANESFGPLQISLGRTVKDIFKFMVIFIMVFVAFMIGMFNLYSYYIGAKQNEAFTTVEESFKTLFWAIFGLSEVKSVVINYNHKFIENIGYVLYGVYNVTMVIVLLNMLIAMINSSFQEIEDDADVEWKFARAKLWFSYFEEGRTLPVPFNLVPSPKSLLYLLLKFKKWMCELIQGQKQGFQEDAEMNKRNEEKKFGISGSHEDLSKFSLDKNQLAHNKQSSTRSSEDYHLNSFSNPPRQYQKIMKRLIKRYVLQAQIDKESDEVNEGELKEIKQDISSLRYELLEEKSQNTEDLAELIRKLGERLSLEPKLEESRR
# [11] = molecular target: Short transient receptor potential channel 6 (Mus musculus) (UniProt Q61143); experiment: TRPC6 opening by TRPC4 activator hits – cell-based, HEK293, membrane potential dye, duplicate, selectivity assay for TRPC4 activator project, confirmation (AID 434950;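 active means membrane potential signal rise above negative control mean plus 3 SD in both duplicates, also active in the earlier TRPC4 screen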;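 on activation: 0% = buffer only wells and 100% = acetylcholine maximal-effect wells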); details: HEK293 TRPC6, membrane potential fluorescence, at 10 µM; activation: active compounds read high; outcome: activation
# [12] = molecular target: Short transient receptor potential channel 6 (Mus musculus) (UniProt Q61143); experiment: positive modulators of mouse TRPC6 channel – HEK293 cells, membrane potential dye, duplicate, selectivity assay for TRPC4 potentiator project, confirmation (AID 434952); details: HEK293 TRPC6, membrane potential dye fluorescence, at 10 µM, maximal acetylcholine added after compound; active compounds read high
# [13] = molecular target: Short transient receptor potential channel 4 (Mus musculus) (UniProt Q9QUQ5); experiment: calcium flux activators in TRPC4/5HT1a cells, counter-screen for TRPC4 activator project, cell-based, second counter screen, HEK293 TRPC4/5HT1a, Fluo-4 (AID 434977;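 active means calcium signal rise above buffer-control mean plus 5 SD in both duplicates, and also a hit in the primary screen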;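 on activation: plate controls were assay buffer for no effect and maximal serotonin response for full effect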); details: Fluo-4 calcium flux, at 10 µM; active compounds read high
# [14] = serotonin-gated TRPC4 signal block – cell-based, second counter screen, HEK293 TRPC4/5HT1a, Fluo-4, counter-screen for TRPC4 inhibitor project, confirmation (AID 434978;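 active means primary screen active whose calcium signal fell more than 3 SD beyond the full-serotonin control mean in both duplicate plates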;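 on outcome: serotonin given first at submaximal then at maximal dose after compound preincubation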); details: Fluo-4 calcium flux, at 10 µM, serotonin added to trigger calcium flux; active compounds read high
# [15] = test system: TRPC4 (mouse), co-expressed with 5HT1a in HEK293; experiment: enhancement of serotonin-evoked TRPC4 response – cell-based, second counter screen, HEK293 TRPC4/5HT1a, Fluo-4, counter-screen for TRPC4 potentiator project, confirmation (AID 434979;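 active means signal rise over 3 SD above mean of control wells given weak agonist, in both repeats and first screen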); details: Fluo-4 calcium flux, at 10 µM, serotonin added at its EC20 dose; active compounds read high
# [16] = nonspecific calcium rise without TRPC4 – cell-based, HEK293 mu-opioid receptor line, counter-screen for TRPC4 activator project, confirmation (AID 449723;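 active means hit in primary screen, with calcium signal over 5 SD above buffer well mean in both duplicates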;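 further: counter screen cells carry the mu-opioid receptor alone and lack TRPC4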); details: HEK293 mu-opioid cells, Fluo-4 calcium fluorescence, at 10 µM; active compounds read high
# [17] = nonspecific potentiation of DAMGO calcium response – cell-based, HEK293 mu-opioid receptor line, counter-screen for TRPC4 allosteric potentiator project, confirmation (AID 449724;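 active means calcium signal rise more than 3 SD above the low-dose agonist control mean, in both duplicate plates and the primary screen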); details: HEK293 mu-opioid receptor cells, Fluo-4 calcium flux, at 10 µM, compound added before EC20 DAMGO stimulus; active compounds read high
compound,measurement,setting,value
Fc1ccc(CN2C3=NCCCN3c3ccccc32)cc1,outcome,[1],inactive
same,outcome,[2],inactive
same,outcome,[3],inactive
same,outcome,[4],inactive
same,outcome,[5],inactive
same,outcome,[6],inactive
same,outcome,[7],inactive
same,outcome,[8],inactive
same,outcome,[9],inactive
same,outcome,[10],inactive
same,outcome,[11],inactive
same,outcome,[12],inactive
same,outcome,[13],inactive
same,outcome,[14],inactive
same,outcome,[15],inactive
same,outcome,[16],inactive
same,outcome,[17],inactive
CCOC(=O)C(=NC1CCS(=O)(=O)C1)NNc1ccccc1Cl (stereo not drawn),outcome,[1],inactive
same,outcome,[2],inactive
same,outcome,[3],inactive
same,potentiation,[4],85% (active)
same,outcome,[5],inactive
same,outcome,[6],inactive
same,outcome,[7],inactive
same,outcome,[8],inactive
same,outcome,[9],inactive
same,outcome,[10],inactive
same,outcome,[11],inactive
same,outcome,[12],inactive
same,outcome,[13],inactive
same,outcome,[14],inactive
same,potentiation,[15],64.7% (active)
same,outcome,[16],inactive
same,outcome,[17],inactive
NC(N)=NN=C1CCC(c2ccccc2)CC1 (stereo not drawn),outcome,[1],inactive
same,outcome,[2],inactive
same,outcome,[3],inactive
same,outcome,[4],inactive
same,outcome,[5],inactive
same,outcome,[6],inactive
same,outcome,[7],inactive
same,outcome,[8],inactive
same,outcome,[9],inactive
same,outcome,[10],inactive
same,outcome,[11],inactive
same,outcome,[12],inactive
same,outcome,[13],inactive
same,outcome,[14],inactive
same,outcome,[15],inactive
same,outcome,[16],inactive
same,outcome,[17],inactive
Cc1cc2nc(CSc3ccc(Cl)cc3)cc(=O)n2[nH]1,outcome,[1],inactive
same,outcome,[2],inactive
same,outcome,[3],inactive
same,outcome,[4],inactive
same,outcome,[5],inactive
same,outcome,[6],inactive
same,outcome,[7],inactive
same,outcome,[8],inactive
same,outcome,[9],inactive
same,outcome,[10],inactive
same,outcome,[11],inactive
same,outcome,[12],inactive
same,outcome,[13],inactive
same,outcome,[14],inactive
same,outcome,[15],inactive
same,outcome,[16],inactive
same,outcome,[17],inactive
OC1(c2ccc(Br)cc2)CN(c2ccccc2)C2=[N+]1CCS2 (stereo not drawn),outcome,[1],inactive
same,outcome,[2],inactive
same,outcome,[3],inactive
same,outcome,[4],inactive
same,outcome,[5],inactive
same,outcome,[6],inactive
same,outcome,[7],inactive
same,outcome,[8],inactive
same,outcome,[9],inactive
same,outcome,[10],inactive
same,activation,[11],36.5% (active)
same,outcome,[12],inactive
same,outcome,[13],inactive
same,outcome,[14],inactive
same,outcome,[15],inactive
same,outcome,[16],inactive
same,outcome,[17],inactive
O=C(Nc1ccc(F)cc1)Nc1cc(S(=O)(=O)N2CCOCC2)ccc1N1CCCC1,outcome,[1],inactive
same,outcome,[2],inactive
same,outcome,[3],inactive
same,potentiation,[4],53% (active)
same,outcome,[5],inactive
same,outcome,[6],inactive
same,outcome,[7],inactive
same,outcome,[8],inactive
same,outcome,[9],inactive
same,outcome,[10],inactive
same,outcome,[11],inactive
same,outcome,[12],inactive
same,outcome,[13],inactive
same,outcome,[14],inactive
same,potentiation,[15],33% (active)
same,outcome,[16],inactive
same,outcome,[17],inactive
CC(C)Oc1ccc(CCC(=O)NNC(=S)NCc2ccccc2)cc1,outcome,[1],inactive
same,outcome,[2],inactive
same,outcome,[3],inactive
same,outcome,[4],inactive
same,outcome,[5],inactive
same,outcome,[6],inactive
same,outcome,[7],inactive
same,outcome,[8],inactive
same,outcome,[9],inactive
same,outcome,[10],inactive
same,activation,[11],37.5% (active)
same,outcome,[12],inactive
same,outcome,[13],inactive
same,outcome,[14],inactive
same,outcome,[15],inactive
same,outcome,[16],inactive
same,outcome,[17],inactive
Cc1cc(Br)ccc1OCCN1CCCC1,outcome,[1],inactive
same,outcome,[2],inactive
same,potentiation,[3],12% (active)
same,outcome,[4],inactive
same,outcome,[5],inactive
same,outcome,[6],inactive
same,outcome,[7],inactive
same,outcome,[8],inactive
same,outcome,[9],inactive
same,outcome,[10],inactive
same,outcome,[11],inactive
same,outcome,[12],inactive
same,outcome,[13],inactive
same,outcome,[14],inactive
same,potentiation,[15],7.25% (active)
same,outcome,[16],inactive
same,outcome,[17],inactive
Cc1ccc(C)n1-c1nnc(N2CCC(C(=O)NCCCN3CC(C)CC(C)C3)CC2)s1 (stereo not drawn),activation,[1],67% (active)
same,outcome,[2],inactive
same,outcome,[3],inactive
same,outcome,[4],inactive
same,outcome,[5],inactive
same,outcome,[6],inactive
same,outcome,[7],inactive
same,outcome,[8],inactive
same,outcome,[9],inactive
same,outcome,[10],inactive
same,outcome,[11],inactive
same,outcome,[12],inactive
same,activation,[13],20.3% (active)
same,outcome,[14],inactive
same,outcome,[15],inactive
same,outcome,[16],inactive
same,outcome,[17],inactive
COc1cccc(Oc2cncnc2-c2ccc(OC)cc2O)c1,outcome,[1],inactive
same,outcome,[2],inactive
same,outcome,[3],inactive
same,outcome,[4],inactive
same,outcome,[5],inactive
same,outcome,[6],inactive
same,outcome,[7],inactive
same,outcome,[8],inactive
same,outcome,[9],inactive
same,outcome,[10],inactive
same,outcome,[11],inactive
same,outcome,[12],inactive
same,outcome,[13],inactive
same,outcome,[14],inactive
same,outcome,[15],inactive
same,outcome,[16],inactive
same,outcome,[17],inactive
CCC(=O)c1cc2c(C)cc(=O)oc2c(C)c1OC(=O)C(C)C,outcome,[1],inactive
same,outcome,[2],inactive
same,outcome,[3],inactive
same,outcome,[4],inactive
same,inhibition,[5],85% (active)
same,outcome,[6],inactive
same,outcome,[7],inactive
same,outcome,[8],inactive
same,outcome,[9],inactive
same,outcome,[10],inactive
same,outcome,[11],inactive
same,outcome,[12],inactive
same,outcome,[13],inactive
same,inhibition,[14],12.2% (active)
same,outcome,[15],inactive
same,outcome,[16],inactive
same,outcome,[17],inactive
NS(=O)(=O)c1ccc(NN=C2CCN(Cc3ccccc3)CC2)c([N+](=O)[O-])c1,outcome,[1],inactive
same,outcome,[2],inactive
same,outcome,[3],inactive
same,outcome,[4],inactive
same,outcome,[5],inactive
same,outcome,[6],inactive
same,outcome,[7],inactive
same,outcome,[8],inactive
same,outcome,[9],inactive
same,outcome,[10],inactive
same,outcome,[11],inactive
same,outcome,[12],inactive
same,outcome,[13],inactive
same,outcome,[14],inactive
same,potentiation,[15],16.3% (active)
same,outcome,[16],inactive
same,outcome,[17],inactive
NC(=O)NCCN1CCN(c2ncc(C(F)(F)F)cc2Cl)CC1,outcome,[1],inactive
same,outcome,[2],inactive
same,potentiation,[3],8% (active)
same,potentiation,[4],11% (active)
same,outcome,[5],inactive
same,outcome,[6],inactive
same,outcome,[7],inactive
same,outcome,[8],inactive
same,outcome,[9],inactive
same,outcome,[10],inactive
same,outcome,[11],inactive
same,outcome,[12],inactive
same,outcome,[13],inactive
same,outcome,[14],inactive
same,potentiation,[15],22% (active)
same,outcome,[16],inactive
same,outcome,[17],inactive
O/N=C/c1cn(-c2ccccc2)nc1-c1ccc2c(c1)OCCO2,outcome,[1],inactive
same,outcome,[2],inactive
same,outcome,[3],inactive
same,potentiation,[4],16% (active)
same,outcome,[5],inactive
same,outcome,[6],inactive
same,outcome,[7],inactive
same,outcome,[8],inactive
same,outcome,[9],inactive
same,outcome,[10],inactive
same,outcome,[11],inactive
same,outcome,[12],inactive
same,outcome,[13],inactive
same,outcome,[14],inactive
same,potentiation,[15],29.3% (active)
same,outcome,[16],inactive
same,outcome,[17],inactive

# Source: PubChem BioAssay
